Measurements as given in the supplement of paper PMC10981050.
“And” between values parts separate entries of the source, which are not always exact repeats. Equal values may be shown once. Where a name gives a salt, the structure may show the parent alone.

Legend:
Assay in all cases: cell viability relative to vehicle control; higher = less cytotoxic
Details in all cases: 10 µM
[1] = tested on: K562
Outline: (§1)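 CRISPR-edited SRSF2 P95 mutant and isogenic wild-type clones of four leukaemia lines were screened against Selleck bioactive, kinase and epigenetic probe libraries, with identity-inconsistent compounds removed. Compounds were acoustically dispensed into 384-well plates at a single 10 µM dose, with 2000 cells in 50 µL medium per well. After 48 h, supernatant was removed and CellTiter-Glo luminescence was read. Viability was expressed as percent of the on-plate DMSO vehicle control, analysed in Genedata Screener.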

[2] = tested on: MARIMO
Outline: as §1

[3] = tested on: MOLM14
Outline: as §1

[4] = tested on: OCI-AML2
Outline: as §1

| Structure (SMILES) | cell viability ([1]; SRSF2 genotype: SRSF2 P95H/wt) | cell viability ([1]; SRSF2 genotype: SRSF2 wt/wt) [%] | cell viability ([2]; SRSF2 genotype: SRSF2 P95H/wt) [%] | cell viability ([2]; SRSF2 genotype: SRSF2 wt/wt) [%] | cell viability ([3]; SRSF2 genotype: SRSF2 P95H/wt) [%] | cell viability ([3]; SRSF2 genotype: SRSF2 wt/wt) [%] | cell viability ([4]; SRSF2 genotype: P95H/wt) [%] | cell viability ([4]; SRSF2 genotype: wt/wt) [%] |
| --- | --- | --- | --- | --- | --- | --- | --- | --- |
| O=C1CCc2c(ccc3ccccc23)O1 [Splitomicin] | 105% and 97% | 95.4 | 103 | 107 | 98.7 | 99.5 | 96.9 | 102 |
| FC(F)c1nc2ccccc2n1-c1nc(N2CCOCC2)nc(N2CCOCC2)n1 | 71.3% and 77.2% | 70 | 49.4 | 43.4 | 32 | 32.9 | 13.8 | 27.2 |
| C[C@@]12C[C@H](c3ccoc3)O[C@@]13C[C@H](OC3=O)[C@H]1[C@H]2C[C@@H]2C[C@H]1C(=O)O2 [Diosbulbin B] | 103% and 104% | 102 | 105 | 108 | 108 | 110 | 102 | 101 |
| CCOC(=O)c1ncn2c1CN(C)C(=O)c1cc(F)ccc1-2 [Flumazenil] | 107% and 101% | 108 | 95.9 | 107 | 106 | 101 | 94 | 103 |
| COc1ccccc1C(=O)Nc1cc2c(cc1N1CCCC1)n(C)c(=O)n2C | 91.5% and 100% | 92 | 84.1 | 95.3 | 79.4 | 83.4 | 63.5 | 69.2 |
| Cc1csc(-c2nnc(Nc3ccc(Oc4ncccc4-c4ccnc(N)n4)cc3)c3ccccc23)c1 | 67.2% and 86.6% | 81.4 | 91.6 | 77.7 | 53.3 | 30.5 | 38.5 | 33.4 |
| CSCC1CN(/N=C/c2ccc([N+](=O)[O-])o2)C(=O)O1 (stereo not given) [Nifuratel] | 85.1% and 77.7% | 78.8 | 78.3 | 82.2 | 77 | 80.1 | 79.1 | 87.3 |
| CO[C@@H]1[C@@H](OC(N)=O)[C@@H](O)[C@H](Oc2ccc3c(O)c(NC(=O)c4ccc(O)c(CC=C(C)C)c4)c(=O)oc3c2C)OC1(C)C [Novobiocin sodium (Albamycin)] | 103% and 87.6% | 82.6 | 91.6 | 92.9 | 93.6 | 89.7 | 91.4 | 94.4 |
| CC1(C)CC[C@]2(C(=O)O[C@@H]3O[C@H](CO[C@@H]4O[C@H](CO)[C@@H](O)[C@H](O)[C@H]4O)[C@@H](O)[C@H](O)[C@H]3O)CC[C@]3(C)C(=CC[C@@H]4[C@@]5(C)CC[C@H](O[C@@H]6OC[C@H](O)[C@H](O)[C@H]6O)[C@@](C)(CO)[C@@H]5CC[C@]43C)[C@@H]2C1 [Akebia saponin D] | 107% and 101% | 103 | 105 | 113 | 103 | 108 | 96.4 | 106 |
| CC(C)=CCC/C(C)=C/C=O [Citral] | 96% and 106% | 94.4 | 88.4 | 98.9 | 88.2 | 94.8 | 95.3 | 92 |
| C=C1CC[C@@H]2[C@](C)(CO)[C@H](O)CC[C@@]2(C)[C@@H]1C/C=C1/C(=O)OC[C@H]1O [Andrographolide] | 64.7% and 47.9% | 59.5 | 20.5 | 19.6 | 11.1 | 6.73 | 23.4 | 22.4 |
| CCOCCn1c(C2CCN(CCc3ccc(C(C)(C)C(=O)O)cc3)CC2)nc2ccccc21 [Bilastine] | 105% and 108% | 113 | 107 | 104 | 107 | 106 | 108 | 96.2 |
| COC(=O)CNC(=O)C(=O)OC | 93% and 96.6% | 96.3 | 89.1 | 90.8 | 92.6 | 94.5 | 56.9 | 64.9 |
| O=c1c2cc(O)c(O)cc2oc2cc(O)c([C@@H]3O[C@H](CO)[C@@H](O)[C@H](O)[C@H]3O)c(O)c12 [Mangiferin] | 106% and 96.7% | 99.3 | 97.7 | 104 | 103 | 104 | 86.5 | 102 |
| O=C(Nc1ccc(Oc2ccc(Cl)cc2)c(Cl)c1)c1cc(I)cc(I)c1O [Rafoxanide] | 85.2% and 95.8% | 97.9 | 101 | 111 | 80.4 | 108 | 105 | 101 |
| C[C@H]1C[C@H]2[C@@H]3CCC4=CC(=O)C=C[C@]4(C)[C@@]3(F)[C@@H](O)C[C@]2(C)[C@@]1(O)C(=O)CO [Betamethasone (Celestone)] | 92.1% and 85.8% | 89.5 | 86.1 | 98.4 | 92.8 | 86 | 84.4 | 108 |
| CC(=O)c1cc([N+](=O)[O-])c(Sc2ccc(F)cc2F)s1 | 69% and 79.6% | 71 | 57.1 | 54.2 | 13.7 | 12.3 | 76.6 | 35.3 |
| COc1ccc(-c2oc3c(CC=C(C)C)c(O)cc(O)c3c(=O)c2O[C@@H]2O[C@@H](C)[C@H](O)[C@@H](O)[C@H]2O)cc1 [Baohuoside I] | 101% and 98.2% | 90.4 | 94.6 | 107 | 87.8 | 88.5 | 101 | 107 |
| O=NN(CCCl)C(=O)NC1CCCCC1 [Lomustine (CeeNU)] | 95% and 113% | 111 | 100 | 99.9 | 84 | 97.9 | 97.2 | 105 |
| OC[C@H]1O[C@H](OC[C@H]2O[C@H](O[C@]3(CO)O[C@H](CO)[C@@H](O)[C@@H]3O)[C@H](O)[C@@H](O)[C@@H]2O)[C@H](O)[C@@H](O)[C@H]1O [Raffinose] | 97.9% and 96.4% | 95.4 | 97.2 | 103 | 103 | 98.1 | 94.5 | 98.6 |

| Structure (SMILES) | cell viability ([1]; SRSF2 genotype: SRSF2 P95H/wt) | cell viability ([1]; SRSF2 genotype: SRSF2 wt/wt) [%] | cell viability ([2]; SRSF2 genotype: SRSF2 P95H/wt) [%] | cell viability ([2]; SRSF2 genotype: SRSF2 wt/wt) [%] | cell viability ([3]; SRSF2 genotype: SRSF2 P95H/wt) [%] | cell viability ([3]; SRSF2 genotype: SRSF2 wt/wt) [%] | cell viability ([4]; SRSF2 genotype: P95H/wt) [%] | cell viability ([4]; SRSF2 genotype: wt/wt) [%] |
| --- | --- | --- | --- | --- | --- | --- | --- | --- |
| CCN1CCN(c2cc3c(cc2F)c(=O)c(C(=O)O)cn3C2CC2)CC1 [Enrofloxacin] | 98.9% and 111% | 99.2 | 108 | 111 | 103 | 111 | 109 | 109 |
| O=C(O)CC1CC(c2ccccc2)=NO1 (stereo not given) | 108% and 104% | 103 | 97 | 110 | 97.4 | 99.7 | 89.5 | 95.5 |
| COc1c(O)cc2c(c1O)C(=O)c1c(cc(C)c(O)c1OC)C2=O [Aurantio-obtusin] | 87% and 81.9% | 79.3 | 84.5 | 84.3 | 84.5 | 88.9 | 97.9 | 91.5 |
| CC[C@H]1OC(=O)C[C@@H](O)[C@H](C)[C@@H](O[C@@H]2O[C@H](C)[C@@H](O[C@H]3C[C@@](C)(O)[C@@H](O)[C@H](C)O3)[C@H](N(C)C)[C@H]2O)[C@@H](CC=O)C[C@@H](C)C(=O)/C=C/C(C)=C/[C@@H]1CO[C@@H]1O[C@H](C)[C@@H](O)[C@@H](OC)[C@H]1OC [Tylosin] | 99.6% and 98.3% | 102 | 106 | 109 | 101 | 105 | 105 | 112 |
| CC1(C)CCC(CN2CCN(c3ccc(C(=O)NS(=O)(=O)c4ccc(NCC5CCOCC5)c([N+](=O)[O-])c4)c(Oc4cnc5[nH]ccc5c4)c3)CC2)=C(c2ccc(Cl)cc2)C1 [Venetoclax (ABT-199, GDC-0199)] | 79% and 81.2% | 76 | 0.58 | 6.31 | 1.63 | 7.23 | 1.25 | 10.2 |
| CC(=O)OCC(=O)[C@@]12N=C(C)O[C@@H]1C[C@H]1[C@@H]3CCC4=CC(=O)C=C[C@]4(C)[C@H]3[C@@H](O)C[C@@]12C [Deflazacort (Calcort)] | 98.4% and 102% | 103 | 95 | 109 | 103 | 97 | 91.4 | 114 |
| CC(C)S(=O)(=O)c1ccc2nccc(Nc3ccc4scnc4c3)c2c1 | 60.2% and 78.2% | 63.7 | 101 | 108 | 75.2 | 78.2 | 83.2 | 88.5 |
| CN[C@H]1CN(c2ccc3c(=O)c(C(=O)O)cn(-c4nccs4)c3n2)C[C@@H]1OC [Voreloxin (SNS-595) hydrochloride] | 74% and 88.4% | 79.8 | 20.8 | 36 | 21.3 | 7.31 | 15.6 | 19.9 |
| C=C1CCC2C(C)(CO)C(O)CCC2(C)C1CC=C1C=COC1=O (stereo not given) [Dehydroandrographolide] | 75.2% and 78.9% | 75.8 | 77.8 | 96.3 | 83.8 | 93.9 | 74.6 | 86.5 |
| C/C=C(\C)C(=O)OC1c2c(ccc3ccc(=O)oc23)OC(C)(C)C1OC(=O)/C(C)=C/C (stereo not given) [Paeruptorin B] | 92.7% and 97.1% | 89.7 | 86.9 | 96.3 | 89.7 | 92.3 | 93.8 | 103 |
| COc1cc(NS(=O)(=O)c2ccc(N)cc2)nc(OC)n1 [SulfadiMethoxine sodium] | 106% and 100% | 111 | 100 | 105 | 106 | 107 | 102 | 118 |
| COc1ccc(CC(=O)O)cc1OC [Homoveratrumic acid] | 92% and 79.3% | 85.9 | 89.2 | 98.9 | 89.3 | 92.8 | 88.2 | 99 |
| O=C(O)/C=C/c1ccc(Cn2ccnc2)cc1 [Ozagrel] | 102% and 100% | 94.6 | 101 | 106 | 102 | 100 | 98.1 | 99.6 |
| CCS(=O)(=O)Nc1ccc2[nH]c(O)c(C(=Nc3ccc(CN4CCCCC4)cc3)c3ccccc3)c2c1 [Hesperadin] | 19.5% and 24% | 15.9 | 5.46 | 9.42 | 0.94 | 0.3 | 5.95 | 9.44 |
| CC(C)NCC(O)COc1cccc2ccccc12 (stereo not given) [Propranolol HCl] | 94% and 88.3% | 97.6 | 86.2 | 92.9 | 94.2 | 98.2 | 84.7 | 97 |
| COc1ccc(COc2ccc(CC#N)cc2)cc1 | 103% | 97.9 | 96.4 | 108 | 114 | 110 | 96.3 | 82.9 |
| CC(C)(Sc1ccncc1-c1ccc(C#N)c2ccccc12)C(=O)O [Verinurad (RDEA3170)] | 102% and 101% | 102 | 105 | 104 | 95.8 | 102 | 109 | 105 |
| O=C(O)CCC(=O)O [Succinic acid] | 90.3% and 88.2% | 88 | 83.8 | 96.1 | 93.1 | 93.6 | 85.1 | 97.5 |
| COc1cc(C(=O)OCCCCNC(=N)N)cc(OC)c1O [Leonurine] | 105% and 99% | 95.2 | 98.4 | 112 | 95.2 | 104 | 94.4 | 107 |
| COc1cc2c(c(O)c1OC)-c1c(cc(OC)c(OC)c1OC)C[C@@H](C)[C@@H](C)C2 [Schisanhenol] | 96.7% and 100% | 97.1 | 100 | 107 | 90.3 | 96.8 | 91.7 | 102 |
